Drawing on PubChem BioAssay (Tox21), this text covers Potency for 20 molecules.

Values joined by “and” are separate entries in the source; they are usually repeats but may differ in a detail not shown here. Equal values may be shown once. Results filed as inconclusive are left out. A structure can be active in one record and inactive in another. Active and inactive are the calls of the source. Unless noted, calls follow the shape of the dose curve; as a rule, active = well fitted curve in the direction sought with a large enough effect in the repeat runs; inconclusive = weak or mixed curves; inactive = no such curve, though single readings can be large; an effect the other way counts as inactive or inconclusive.

Assay [1] has as its target Aryl hydrocarbon receptor (Homo sapiens) (UniProt P35869). The experiment in a line: qHTS assay to identify small molecule that activate the aryl hydrocarbon receptor (AhR) signaling pathway (AID 743085). Also: nearly all actives have a fitted effect of over 15% in size. Also: potency is read from the fitted curve at half-maximal effect.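 As to activation: HG2L7.5c1 human HepG2 liver cells with stably integrated DRE-driven firefly reporter; series mostly up to about 70 µM.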 Put shortly: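 Compounds were tested in HepG2 hepatocellular carcinoma cells harbouring a stably integrated luciferase gene under control of 20 DREs. Increased reporter signal after 24 h treatment at 37C was taken as AhR activation.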

A short description of assay [2]: qHTS assay to identify small molecule that activate the aryl hydrocarbon receptor (AhR) signaling pathway - cell viability counter screen (AID 743086). Also: nearly all actives have a fitted effect of over 45% in size. Also: potency is read from the fitted curve at half-maximal effect. Put shortly:
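Cytotoxicity counter screen: CellTiter-Fluor signal (30 min, 37 C) in 4000 HepG2 cells/well carrying the DRE-luciferase reporter, following 24 h compound exposure at 37 C.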

A short description of assay [3]: qHTS assay to identify small molecule antagonists of the peroxisome proliferator-activated receptor gamma (PPARg) signaling pathway - cell viability counter screen (AID 743194). Also: nearly all actives have a fitted effect of over 55% in size. Also: potency is read from the fitted curve at half-maximal effect. A digest of the protocol:
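Viability was measured as CellTiter-Glo luminescence in GeneBLAzer PPARg UAS-bla HEK293H cells. These cells had been exposed 17 h at 37 C to compounds together with rosiglitazone at 50 nM final, with the beta-lactamase readout taken in the same wells.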

Assay [4] in a line: qHTS assay for small molecule agonists of the antioxidant response element (ARE) signaling pathway - cell viability counter screen (AID 743203; calls by dose curve; also: nearly all actives have a fitted effect of over 55% in size; also: potency is read from the fitted curve at half-maximal effect). Put shortly: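 HepG2 cells carrying ARE-driven beta-lactamase; 2,000 cells/well; 5 hrs plating; compound pinned from DMSO; 16 hrs 37C/5% CO2; CellTiter-Glo added; 30 min RT; luminescence.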
The nature of assay [5]: qHTS assay for small molecule activators of the heat shock response signaling pathway - cell viability counter screen (AID 743209). Also: nearly all actives have a fitted effect of over 50% in size. Also: potency is read from the fitted curve at half-maximal effect. Put shortly:
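Luminescence from CellTiter-Glo, added after the beta-lactamase FRET read, gave the viability signal. Cells were HSE-bla HeLa treated with DMSO-dissolved compounds for 5 h at 37 C following overnight plating.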

Assay [6] in a line: qHTS assay to identify small molecule agonists of the peroxisome proliferator-activated receptor delta (PPARd) signaling pathway - cell viability counter screen (AID 743211). Also: nearly all actives have a fitted effect of over 55% in size. Also: potency is read from the fitted curve at half-maximal effect. Put shortly: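 Counter screen for cytotoxicity run in parallel with the PPARd reporter screen. Beta-lactamase reporter HEK293H cells exposed to compounds 17 h; ATP-based CellTiter-Glo luminescence quantified viability.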

Assay [7] is described as follows: qHTS assay for small molecule activators of the heat shock response signaling pathway (AID 743210; active = well fitted activation curve with a large enough effect in the signal ratio in the repeat runs, with a control signal flat, not every such curve was filed as active; the % refers to the signal ratio;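 also: HeLa cells with beta-lactamase reporter driven by heat shock elements; series mostly up to about 63 µM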). A digest of the protocol: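 HeLa HSE-bla cells, overnight plating; cpd in DMSO 5 h, 37 C; LiveBLAzer B/G FRET substrate 2.5 h RT; fluorescence intensity read.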
A short description of assay [8]: qHTS assay for small molecule agonists of the antioxidant response element (ARE) signaling pathway (AID 743202; active = well fitted activation curve with a large enough effect in the signal ratio in the repeat runs, not every such curve was filed as active; the % refers to the signal ratio; also: potency is read from the fitted curve at half-maximal effect). A digest of the protocol:
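Quantitative high-throughput format in HepG2 cells bearing an integrated ARE-beta-lactamase reporter. Compound exposure lasted 16 h at 37 C, and fluorescence was read 2 h after adding LiveBLAzer B/G substrate at room temperature.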

Sequence of Aryl hydrocarbon receptor (Homo sapiens) (P35869 whole entry, looked up): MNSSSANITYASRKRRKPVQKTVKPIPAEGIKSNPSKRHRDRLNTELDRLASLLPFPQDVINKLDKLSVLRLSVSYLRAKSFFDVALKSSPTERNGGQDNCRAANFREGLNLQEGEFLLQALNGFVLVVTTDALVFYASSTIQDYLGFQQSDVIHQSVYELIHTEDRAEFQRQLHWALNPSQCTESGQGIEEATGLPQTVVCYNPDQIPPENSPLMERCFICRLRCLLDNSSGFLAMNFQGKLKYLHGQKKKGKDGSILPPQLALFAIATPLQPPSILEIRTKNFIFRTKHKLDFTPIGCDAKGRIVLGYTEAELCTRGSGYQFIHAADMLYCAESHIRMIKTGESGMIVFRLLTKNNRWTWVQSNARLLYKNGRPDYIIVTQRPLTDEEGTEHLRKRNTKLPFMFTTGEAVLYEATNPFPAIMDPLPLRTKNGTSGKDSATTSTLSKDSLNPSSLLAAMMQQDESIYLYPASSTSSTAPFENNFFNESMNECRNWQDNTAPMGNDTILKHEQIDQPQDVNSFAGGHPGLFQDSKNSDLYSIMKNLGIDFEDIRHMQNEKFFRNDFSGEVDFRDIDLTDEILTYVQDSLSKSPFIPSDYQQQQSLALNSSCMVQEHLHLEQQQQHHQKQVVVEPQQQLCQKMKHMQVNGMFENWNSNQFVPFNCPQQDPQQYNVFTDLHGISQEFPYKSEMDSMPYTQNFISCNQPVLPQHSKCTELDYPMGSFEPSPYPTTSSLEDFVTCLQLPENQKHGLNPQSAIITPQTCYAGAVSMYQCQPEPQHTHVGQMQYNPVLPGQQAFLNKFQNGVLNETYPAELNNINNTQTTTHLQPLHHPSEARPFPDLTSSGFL

On to `CCCCCCCC/C=C/CCCCCCCC1=NCCN1CCO`, for which the Potency result in assay [1] and in assay [2] was “inactive” in each case. The Potency in assay [3] is 43.6 µM (active); in assay [4] it was 24.3 µM (active); in assay [5] it was 19.5 µM (active); in assay [6], 30.9 µM (active).
Turning to `Clc1ccc2cc3ccccc3cc2c1`, the Potency entry in assay [1], in assay [2], in assay [3], in assay [4], in assay [5] and in assay [6] was “inactive” throughout.
Take `CC(=O)N1CCN(c2ccc(OC[C@H]3CO[C@](Cn4ccnc4)(c4ccc(Cl)cc4Cl)O3)cc2)CC1`: the Potency in assay [1] is 6.68 µM (active); in assay [2], “inactive and 27.3 µM (active)”; in assay [3], 43.6 µM (active); in assay [4] it was 61.1 µM (active); in assay [6], 34.7 µM (active).
Turning to `Fc1ccc([C@@H]2CCNC[C@H]2COc2ccc3c(c2)OCO3)cc1`, the Potency entry in assay [1], in assay [3], in assay [5] and in assay [7] was “inactive” throughout. Also, the Potency was 26.6 µM (active) in assay [2], 29.8 µM (active) in assay [4] and 13.3 µM (active) in assay [6].
Consider `O=C(Oc1cccc2cccnc12)c1ccccc1`, for which the Potency entry in assay [1], in assay [2] and in assay [3] was “inactive” throughout. Further, in assay [6], the Potency is 3.35 µM (active).
Regarding `CC(C)(C)C(=O)OCOC(=O)C1N2C(=O)CC2S(=O)(=O)C1(C)C` (stereo not given), the Potency entry in assay [1], in assay [2], in assay [3], in assay [4] and in assay [5] was “inactive” throughout.
Regarding `[Cl][Bi]([Cl])([c]1ccccc1)([c]1ccccc1)[c]1ccccc1`, the Potency entry in assay [1] is “inactive”. Also, the Potency in assay [2] is 19.2 µM (active); in assay [3], 3.45 µM (active); in assay [4] it was 5.42 µM (active); in assay [5], 48.7 µM (active); in assay [6], 5.46 µM (active).
On to `CCc1cc(Cc2cc(CC)cc(C(C)(C)C)c2O)c(O)c(C(C)(C)C)c1`, for which the Potency result in assay [1] and in assay [2] was “inactive” in each case. Moreover, the Potency in assay [3] is 6.92 µM (active); in assay [4] it was 21.7 µM (active); in assay [5] it was 5.49 µM (active); in assay [6], 7.76 µM (active).
As for `On1ccccc1=S`, the Potency entry in assay [1], in assay [2] and in assay [4] was “inactive” each time. For the same molecule, the Potency in assay [3] was 24.3 µM (active); in assay [8], 15.2 µM (active); in assay [5], 0.153 µM (active); in assay [6] it was 0.385 µM (active).
With `C=CC(=O)OCCn1c(=O)n(CCOC(=O)C=C)c(=O)n(CCOC(=O)C=C)c1=O`, in assay [1], the Potency entry is “inactive”. Moreover, the Potency was 38.6 µM (active) in assay [2]; 13.8 µM (active) in assay [3]; 54.5 µM (active) in assay [4]; 13.8 µM (active) in assay [5]; 19.5 µM (active) in assay [6].
On to `CCCCC(CC)COP(=O)(O)OCC(CC)CCCC` (stereo not given), for which the Potency entry in assay [1], in assay [2] and in assay [3] was “inactive” in each case. Also, the Potency in assay [4] was 61.1 µM (active); in assay [5], 49.1 µM (active) and 43.6 µM (active); in assay [6], 55 µM (active).
Take `CCCC(c1cc(C(C)(C)C)c(O)cc1C)c1cc(C(C)(C)C)c(O)cc1C`: the Potency entry in assay [1] and in assay [2] was “inactive” each time. Also, the Potency in assay [3] was 17.6 µM (active); in assay [4], 17.4 µM (active); in assay [5], 12.5 µM (active); in assay [6], 11.1 µM (active).
Turning to `CCN1/C(=C/C=C/c2sc3ccccc3[n+]2CC)Sc2ccccc21`, the Potency was 2.66 µM (active) in assay [1]; 6.68 µM (active) in assay [2]; 14.6 µM (active) in assay [3]; 1.16 µM (active) in assay [8]; 13 µM (active) in assay [4]; 13 µM (active) in assay [5]. Further, in assay [6], the Potency was 14.6 µM (active).
For the molecule `O=S1(=O)CC(Cl)(Cl)C(Cl)(Cl)C1`, the Potency result in assay [1] was “inactive”. The Potency in assay [2] was 13.7 µM (active); in assay [3], 5.49 µM (active); in assay [4] it was 4.33 µM (active); in assay [5], 1.95 µM (active); in assay [6] it was 3.09 µM (active).
As to `CC(C)(C)NC(=O)[C@@H]1C[C@@H]2CCCC[C@@H]2CN1C[C@@H](O)[C@H](Cc1ccccc1)NC(=O)[C@H](CC(N)=O)NC(=O)c1ccc2ccccc2n1`, in assay [1], the Potency entry is “inactive”. For the same molecule, the Potency was 26.6 µM (active) and 22 µM (active) in assay [2]; 49.6 µM (active) in assay [3]; 35.1 µM (active) in assay [6].
On to `C[n+]1cc2c3c(ccc2c2ccc4cc5c(cc4c21)OCO5)OCO3`, for which the Potency in assay [1] was 6.68 µM (active); in assay [2], 10.6 µM (active); in assay [3], 1.3 µM (active); in assay [4], 0.92 µM (active); in assay [6], 1.46 µM (active).
`OC1(c2ccc(Cl)c(C(F)(F)F)c2)CCN(CCCC(c2ccc(F)cc2)c2ccc(F)cc2)CC1`: in assay [1], the Potency entry is “inactive”. The Potency is 21.1 µM (active) in assay [2]; 8.41 µM (active) in assay [3]; 5.96 µM (active) in assay [4]; 7.5 µM (active) in assay [5]; 4.73 µM (active) in assay [6].
With `O=C(Nc1cccc(C(F)(F)F)c1)c1cc(Br)cc(Br)c1O`, the Potency result in assay [1] and in assay [2] was “inactive” throughout. The Potency in assay [3] was 0.389 µM (active); in assay [4], 10.9 µM (active); in assay [6], 6.16 µM (active).
As for `Clc1ccc2n[nH]nc2c1`, the Potency result in assay [1], in assay [2], in assay [3], in assay [4], in assay [5] and in assay [6] was “inactive” each time.
Take `CC(C)(C)C(=O)OCOC(=O)[C@@H]1N2C(=O)[C@@H](NC(=O)[C@H](N)c3ccccc3)[C@H]2SC1(C)C`: the Potency result in assay [1], in assay [2], in assay [3], in assay [4], in assay [5] and in assay [6] was “inactive” throughout.
